In the library only some 0.54% were active in any assay of this set; here they are far more common.
Menin-MLL FL inh: displaces fluorescein MLL peptide from human menin; FP activity change, % at 61.4 µM; 290,000 tested, under 10 active; Fluorescence polarization, fluorescein-MLL peptide displacement from menin; active = well fitted curve in the direction sought with a large enough effect in the polarisation, not every such curve was filed as active; inconclusive = small, poorly fitted or top-dose-only effect, or effect the other way, or a change in a side signal; inactive = no such curve, though single readings can be large or run the other way; the % refers to the polarisation; also: % of control where 0% means no effect
pAkt inh: inhibitors of Akt phosphorylation; 360,000 tested, 0.32% active; activity change, % for hits at 50 µM; Neuro2A IGF-stimulated pAkt S473 HTRF, 20 min; hits give low values; in the data active = activity change below about -80%; inconclusive = mostly about -51% to -80%; also: % is scaled to controls: 0 for no effect and ±100 for the full control effect
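Neuro2A cells (4,500/well, DMEM with 0.5% FBS) were treated with compound at a single 50 µM final concentration, stimulated with 6 nM IGF for 20 min at 37 °C, and lysed. Phospho-Akt Ser473 was read by HTRF as 665/615 ratio ×10^4.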
IDH1 R132H inh: inhibitors of human mutant IDH1 R132H; IDH1-R132H enzyme, NADPH consumption, diaphorase/resazurin fluorescence; 390,000 tested, 0.093% active; O75874; Potency, µM (doses to about 76.6 µM), inactives show top-dose activity change, negative = inhibition, usual class: inhibitors; also: potency is read from the fitted curve at half-maximal effect; % is scaled to controls: 0 for no effect and ±100 for the full control effect; nearly all actives have a fitted effect of over 65% in size
Target sequence (O75874 whole entry R132H, stated change not applied): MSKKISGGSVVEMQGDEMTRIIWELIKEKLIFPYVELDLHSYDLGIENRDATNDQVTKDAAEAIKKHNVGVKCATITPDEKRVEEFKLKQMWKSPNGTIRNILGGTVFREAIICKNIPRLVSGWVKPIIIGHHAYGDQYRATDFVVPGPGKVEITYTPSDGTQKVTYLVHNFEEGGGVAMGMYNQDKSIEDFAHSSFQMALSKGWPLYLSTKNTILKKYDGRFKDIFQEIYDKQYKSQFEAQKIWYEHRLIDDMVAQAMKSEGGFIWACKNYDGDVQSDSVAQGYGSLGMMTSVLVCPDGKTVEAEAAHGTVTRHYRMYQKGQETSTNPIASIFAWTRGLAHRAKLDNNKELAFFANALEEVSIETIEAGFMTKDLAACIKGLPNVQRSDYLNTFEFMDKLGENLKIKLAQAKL
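IDH1-R132H (0.5 ug/mL dispensed) in pH 7.5 Tris buffer was preincubated 30 min with compound, then given a substrate mix of 0.016 mM NADPH and 2 mM alpha-KG for 80 min at room temperature; remaining NADPH was read by diaphorase/resazurin fluorescence.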
LDHA block: LDHA (human) enzyme inhibition; purified LDHA, NADH/diaphorase-resazurin fluorescence; hits give low values; activity change, % (values are at about 110 or 230 µM); 480,000 tested, 0.15% active; AID 1347041; in the data active = activity change below about -30%; inconclusive = mostly about -25% to -30%;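 also: plate controls were DMSO wells for no effect and wells without enzyme for full effect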
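LDH5 2 nM; NADH 0.06 mM, pyruvate 0.2 mM; 200 mM Tris pH 7.4, EDTA, Tween-20; 5 min RT. Detection: diaphorase 0.133 mg/mL + resazurin 37 µM, fluorescence ex540/em590 at 0 and 20 min; normalized to enzyme-free and DMSO wells.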
Menin-MLL TR inh: displaces Texas Red mutant MLL peptide from human menin | Menin + Texas Red MLL mutant peptide, fluorescence polarization | O00255 | AID 1768 | Potency, µM (top dose mostly 61.6 µM), for the others: at the highest dose FP activity change, negative = inhibition, usual class: inhibitors | 270,000 tested, 0.23% active; active = well fitted inhibition curve with a large enough effect in the polarisation, with a control signal flat, not every such curve was filed as active; inconclusive = small, poorly fitted or top-dose-only effect, or effect the other way, or a change in a side signal; inactive = no such curve, though single readings can be large or run the other way; the % refers to the polarisation; also: potency is read from the fitted curve at half-maximal effect; % of control where 0% means no effect
CXXC DNA block: MLL CXXC-DNA interaction inhibition; Potency, µM (titrated, usually from 115 µM), inactives show at the highest dose activity change, negative = inhibition, usual class: inhibitors; 290,000 tested, 0.037% active; Q03164; MLL-CXXC / FITC-HOXA9 DNA fluorescence polarization; active = well fitted inhibition curve with a large enough effect in the polarisation, with a control signal flat, not every such curve was filed as active; inconclusive = small, poorly fitted or top-dose-only effect, or effect the other way, or a change in a side signal; inactive = no such curve, though single readings can be large or run the other way; the % refers to the polarisation; also: potency is read from the fitted curve at half-maximal effect
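Fluorescence polarization: 7 uM MLL-CXXC (stock) preincubated 5 min with compounds, then 50 nM fluorescein-HOX-A9 DNA (stock) added; 30 min ambient. Buffer 50 mM Tris-HCl pH 7.5, 50 mM NaCl, 1 mM DTT, 0.05% BSA.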
Resorufin autofl: counter-screen for mutant IDH1 inhibitors: fluorescence interference; shares compounds with IDH1 R132H inh; Resorufin detection reagent fluorescence interference, cell-free; inhibition of signal, % at 51.2 µM; 750 tested, under 10 active;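 also: 0% = wells with normal resorufin and full inhibition = wells lacking resorufin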
IDH1 WT: inhibits human wild-type IDH1, mutant selectivity check; 750 tested, 9% active; Potency, µM (highest dose often 115 µM), for the others: at the highest dose activity change, negative = inhibition, usual class: inhibitors; shares compounds with IDH1 R132H inh; WT IDH1 enzyme, NADPH diaphorase/resazurin fluorescence;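 also: potency is read from the fitted curve at half-maximal effect; 0% = full WT IDH1 enzyme control and full inhibition = no enzyme wells; nearly all actives have a fitted effect of over 55% in size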
Target sequence (O75874 whole entry, looked up): as the sequence (O75874 whole entry R132H, stated change not applied) above, with H132R counted along it
IDH1 R132H conf: mutant IDH1 (human) inhibition, confirmed; IDH1 R132H enzyme, NADPH diaphorase/resazurin fluorescence; shares compounds with IDH1 R132H inh; 750 tested, 83% active; AID 624002; Potency, µM (highest dose often 76.6 µM), inactives show top-dose activity change, negative = inhibition, most hits filed as inhibitors; also: potency is read from the fitted curve at half-maximal effect; nearly all actives have a fitted effect of over 50% in size
An asterisk follows results filed as active; ! = a repeat was not active. Unless noted, calls follow the shape of the dose curve; as a rule, active = well fitted curve in the direction sought with a large enough effect; inconclusive = small, poorly fitted or top-dose-only effect, or another doubt; inactive = no such curve, though single readings can be large; an effect the other way counts as inactive or inconclusive.

How did CCOc1ccccc1N(C(=O)c1snc(C(N)=O)c1N)C(C(=O)NC1CCCC1)c1ccco1 (configuration not stated) do in these assays?
Menin-MLL FL inh: -1; pAkt inh: inactive; IDH1 R132H inh: inconclusive; LDHA block: -8; Menin-MLL TR inh: -1%; CXXC DNA block: -12%; Resorufin autofl: 3; IDH1 WT: 2%; IDH1 R132H conf: 40µM*

How did O=C(CSc1ccc2c(c1)OCCO2)c1c[nH]c2ccccc12 do in these assays?
LDHA block: 14

Results for C=CCOc1ccc(CNn2cn[nH]c2=S)cc1OC ?
Menin-MLL FL inh: -1; pAkt inh: inactive; IDH1 R132H inh: 2%; LDHA block: -5; Menin-MLL TR inh: 10%; CXXC DNA block: 6%

What do the screens show for `Cc1cc(C)c(C#N)c(SCc2ccc(F)cc2)n1`?
Menin-MLL FL inh: 5; pAkt inh: inactive; IDH1 R132H inh: -6%; LDHA block: -1; Menin-MLL TR inh: 2%; CXXC DNA block: 9%

Results for Brc1ccc(-c2nn3c(-c4ccccn4)nnc3s2)cc1 ?
LDHA block: -5

How did Cc1cccc(OCC(=O)Nc2ccc3oc(C)nc3c2)c1 do in these assays?
LDHA block: -14

What do the screens show for `CCOc1ccc(C2c3c(-c4ccccc4O)n[nH]c3C(=O)N2Cc2cccnc2)cc1OC` (configuration not stated)?
IDH1 R132H inh: inconclusive; LDHA block: 10; Resorufin autofl: 1; IDH1 WT: -12%; IDH1 R132H conf: 32µM*

How did O=C(CCCC(=O)N(c1ccc2c(c1)OCCO2)C(C(=O)NC1CCCCC1)c1ccc(Cl)cc1)Nc1ccccn1 (configuration not stated) do in these assays?
Menin-MLL FL inh: 1; pAkt inh: inactive; IDH1 R132H inh: inconclusive; LDHA block: 2; Menin-MLL TR inh: 8%; CXXC DNA block: 10%; Resorufin autofl: -7; IDH1 WT: 0%; IDH1 R132H conf: 13µM*

Results for Cc1cc(C)cc(N(C(=O)CNC(=O)c2ccco2)C(C(=O)NC2CCCCC2)c2cccnc2)c1 (configuration not stated) ?
Menin-MLL FL inh: 5; pAkt inh: inactive; IDH1 R132H inh: inconclusive; LDHA block: -3; Menin-MLL TR inh: -23%; CXXC DNA block: 23%; Resorufin autofl: -2; IDH1 WT: 0%; IDH1 R132H conf: inconclusive

How did N#C/C(=C\c1ccc(O)c(O)c1)C(=O)N1CCCC1 do in these assays?
Menin-MLL FL inh: inconclusive; pAkt inh: inactive; IDH1 R132H inh: -2%; LDHA block: 4; Menin-MLL TR inh: -1%; CXXC DNA block: inconclusive

How did O=c1c2ccccc2nc(/C=C/c2cccnc2)n1CCc1ccccc1 do in these assays?
Menin-MLL FL inh: -3; pAkt inh: inactive; IDH1 R132H inh: 52µM*; LDHA block: -2; CXXC DNA block: -2%; Resorufin autofl: 2; IDH1 WT: -25%; IDH1 R132H conf: 45µM*

What do the screens show for `CCC(C)NS(=O)(=O)c1ccc(OCC(=O)NCc2ccc3c(c2)OCO3)cc1` (configuration not stated)?
Menin-MLL FL inh: 4; pAkt inh: inactive; IDH1 R132H inh: -5%; LDHA block: -3; Menin-MLL TR inh: 16%; CXXC DNA block: 3%

How did O=C1NC2=C(C(=O)CCC2)C(c2ccc3ncccc3c2)N1 (configuration not stated) do in these assays?
Menin-MLL FL inh: 0; pAkt inh: inactive; IDH1 R132H inh: -1%; LDHA block: -4; Menin-MLL TR inh: 2%; CXXC DNA block: 4%

What do the screens show for `O=C(NC1CCCCC1)C(c1ccc(F)cc1)N(C(=O)c1cccs1)c1ccc2c(c1)OCO2` (configuration not stated)?
Menin-MLL FL inh: -3; pAkt inh: inactive; IDH1 R132H inh: inconclusive; LDHA block: 6; Menin-MLL TR inh: inconclusive; CXXC DNA block: 8%; Resorufin autofl: 0; IDH1 WT: -9%; IDH1 R132H conf: 7.9µM*

Results for CC(CCc1ccco1)NC(=O)C1CCN(c2ccc(C(F)(F)F)cn2)CC1 (configuration not stated) ?
LDHA block: 1

Results for Cc1cc(C)cc(N(CC(=O)Nc2ccc(C(F)(F)F)cc2)S(=O)(=O)c2c(C)[nH]c(=O)[nH]c2=O)c1 ?
pAkt inh: inactive; IDH1 R132H inh: 10µM*!; LDHA block: 0; CXXC DNA block: 21%; Resorufin autofl: 8; IDH1 WT: 45µM*; IDH1 R132H conf: 32µM*

How did Cc1cc(C(F)(F)F)c2c(=O)[nH]c(=O)n(Cc3ccccc3)c2n1 do in these assays?
Menin-MLL FL inh: -3; pAkt inh: inactive; IDH1 R132H inh: 10%; LDHA block: -3; Menin-MLL TR inh: -7%; CXXC DNA block: -26%

How did Cc1ccc(N(C(=O)Cc2cccs2)C(C(=O)NC2CCCCC2)c2ccccn2)cc1C (configuration not stated) do in these assays?
Menin-MLL FL inh: 1; pAkt inh: inactive; IDH1 R132H inh: inconclusive; LDHA block: -1; Menin-MLL TR inh: inconclusive; CXXC DNA block: 15%; Resorufin autofl: -1; IDH1 WT: 2%; IDH1 R132H conf: 10µM*

What do the screens show for `CC(C)(C)C(=O)Oc1ccc2c(c1)O/C(=C\c1cccs1)C2=O`?
LDHA block: 1

Results for COc1ccc(S(=O)(=O)N2CCOCC2)cc1 ?
LDHA block: 1

Screening data as filed in PubChem BioAssay.
